Assay results: PubChem BioAssay (NCI)
The panel holds about 83,000 compounds, 20% with a hit somewhere; the sample as a whole holds those more often.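 Note: values are percent growth. 100 is the growth of untreated cells, values between 100 and 0 indicate rising inhibition; between -100 and 0 indicates cell death.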 Values without a mark were called inactive. The source made the active and inactive calls. The calls were made as follows: active = growth percent below 10; inactive = the rest.

system: DU-145 prostate; experiment: NCI-60 one-dose screen, 48 h (100 = growth as untreated, 0 = no growth, -100 = all killed); details: 10 µM unless noted

Compound | growth
O=C(CCN1CCCC1)Nc1ccc2c(NCCCCc3ccccc3)c3ccccc3nc2c1 | -61.8% (active)
CSc1nc2sc3cccc(Cl)c3n2c(=N)c1C#N | 105%
C#CCNC(=O)c1cccc2c1cc(C)n2-c1nc2c(c(NCc3ccccc3)n1)CCCC2 | 5.22% (active)
Cc1ccc(S(=O)(=O)NNC(=O)/C(=C\c2ccc(Cl)cc2)c2nc3ccccc3s2)cc1 | 101%
O=[N+]([O-])CC(c1ccccc1)c1c[nH]c2ccccc12 (centres undefined) | 84.1%
Nc1nc(Nc2ccccc2SSc2ccccc2Nc2nc(N)nc(-c3ccc(C(F)(F)F)cc3)n2)nc(-c2ccc(C(F)(F)F)cc2)n1 | 73.4%
CCCCCC(=O)Oc1ccc(/C(=C(\C)c2ccccc2)c2ccc(OCCN3CCCCC3)cc2)cc1 | 97.2%
C/C(=N\Nc1cc(C)nc2ccc(Br)cc12)c1ccc([N+](=O)[O-])cc1 | 64.8%
COc1cccc(-c2ccc3c(c2)NC(=O)/C3=C\c2ccc[nH]2)c1 | 65.7%
CCC(=O)Oc1ccc(/C(=C(\C)c2ccccc2)c2ccc(OCCN3CCCCC3)cc2)cc1 | 91.5%
COc1cc(CC(=O)c2ccc(O)c(OC)c2)ccc1O | 108%
Brc1ccc2[nH]cc(-c3cncn3CCc3ccccc3)c2c1 | 68.1%
CCNC(=O)Oc1ccc(/C(=C(\C)c2ccccc2)c2ccc(OCCCN(C)C)cc2)cc1 | 92.5%
O=C(/C=C/c1ccc(F)cc1)c1ccc(NC(=O)N2CCN(c3cc4c(cc3F)c(=O)c(C(=O)O)cn4C3CC3)CC2)cc1 | 103%
